Laboratory results reported in the supplement of paper PMC10849652.
The full data set covers some 7,900 targets. This sample favours those with a hit. About 0.6% of all pairs of compound and target were hits. Unmarked numbers belong to inactive results.

compound: C1=CC=C(C=C1)C2=NC(=C(N2)C3=CC=NC=C3)C4=CC(=C(C=C4)Cl)O; assay: log2 fold change, soluble protein after heating vs DMSO (PISA); higher = thermal stabilisation; K562 cells, 10 uM, 30 min; active = over 0.2 and 3.5 SD of the protein, either way, in both replicates (recomputed)
Outline: (§1)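 Quantification of soluble protein used TMTpro 16plex LC-MS/MS, with channel sums equalised. Samples were the supernatant after 21,000xg for 90 min of pooled aliquots from K562 cells (2×10^6 cells/mL) treated with 10 μM compound for 30 min, heated for 3 min over 48°C-58°C, and extracted in PBS with 0.5% NP-40 at 4°C. Values, from duplicates, describe thermal stability against control samples on a log2 fold-change scale.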

Sequence of UniProt Q08AE8 (Q08AE8 whole entry, looked up): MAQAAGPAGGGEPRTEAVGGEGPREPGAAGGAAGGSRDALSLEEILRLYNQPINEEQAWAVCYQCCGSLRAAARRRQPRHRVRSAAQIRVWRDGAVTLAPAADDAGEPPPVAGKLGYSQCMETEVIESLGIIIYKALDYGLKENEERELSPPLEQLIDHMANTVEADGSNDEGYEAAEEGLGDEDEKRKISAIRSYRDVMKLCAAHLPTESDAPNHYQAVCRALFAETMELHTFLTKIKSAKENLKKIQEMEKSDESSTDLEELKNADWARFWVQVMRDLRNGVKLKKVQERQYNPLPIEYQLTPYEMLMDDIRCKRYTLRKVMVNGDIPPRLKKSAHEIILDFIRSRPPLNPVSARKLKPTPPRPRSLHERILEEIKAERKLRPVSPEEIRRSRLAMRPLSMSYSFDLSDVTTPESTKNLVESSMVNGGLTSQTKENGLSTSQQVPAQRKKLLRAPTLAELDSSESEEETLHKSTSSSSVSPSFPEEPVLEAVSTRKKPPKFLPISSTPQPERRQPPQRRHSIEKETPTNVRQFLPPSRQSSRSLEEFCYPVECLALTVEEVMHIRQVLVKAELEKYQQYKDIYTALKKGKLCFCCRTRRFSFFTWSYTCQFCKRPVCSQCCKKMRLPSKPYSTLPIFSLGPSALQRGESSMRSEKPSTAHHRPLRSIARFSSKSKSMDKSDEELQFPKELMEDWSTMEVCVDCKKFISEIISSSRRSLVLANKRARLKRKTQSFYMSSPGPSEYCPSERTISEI
Sequence of UniProt O95149 (O95149 whole entry, looked up): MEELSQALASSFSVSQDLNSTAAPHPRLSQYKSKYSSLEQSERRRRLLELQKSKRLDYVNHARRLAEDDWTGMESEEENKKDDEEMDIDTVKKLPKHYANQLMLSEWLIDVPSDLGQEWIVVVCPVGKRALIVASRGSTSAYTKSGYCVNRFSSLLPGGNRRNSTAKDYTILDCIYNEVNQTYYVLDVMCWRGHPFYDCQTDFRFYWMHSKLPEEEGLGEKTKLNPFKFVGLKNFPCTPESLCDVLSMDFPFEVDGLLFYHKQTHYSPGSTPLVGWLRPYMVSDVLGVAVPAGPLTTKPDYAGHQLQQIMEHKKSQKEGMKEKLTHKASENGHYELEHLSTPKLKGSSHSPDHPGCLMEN
Sequence of UniProt O15198 (O15198 whole entry, looked up): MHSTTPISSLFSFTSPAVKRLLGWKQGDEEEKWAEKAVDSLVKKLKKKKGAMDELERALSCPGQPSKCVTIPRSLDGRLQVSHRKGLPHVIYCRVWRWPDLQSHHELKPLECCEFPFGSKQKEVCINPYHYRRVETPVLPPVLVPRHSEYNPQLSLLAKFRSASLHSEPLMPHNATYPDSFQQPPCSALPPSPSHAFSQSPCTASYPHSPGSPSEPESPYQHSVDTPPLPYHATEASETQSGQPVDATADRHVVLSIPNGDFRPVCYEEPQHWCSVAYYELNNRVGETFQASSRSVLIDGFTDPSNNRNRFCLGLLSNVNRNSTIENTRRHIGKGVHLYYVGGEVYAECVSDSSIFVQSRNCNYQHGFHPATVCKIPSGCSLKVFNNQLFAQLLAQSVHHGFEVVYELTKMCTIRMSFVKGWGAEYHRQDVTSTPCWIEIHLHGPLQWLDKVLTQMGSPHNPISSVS
Sequence of UniProt Q92536 (Q92536 whole entry, looked up): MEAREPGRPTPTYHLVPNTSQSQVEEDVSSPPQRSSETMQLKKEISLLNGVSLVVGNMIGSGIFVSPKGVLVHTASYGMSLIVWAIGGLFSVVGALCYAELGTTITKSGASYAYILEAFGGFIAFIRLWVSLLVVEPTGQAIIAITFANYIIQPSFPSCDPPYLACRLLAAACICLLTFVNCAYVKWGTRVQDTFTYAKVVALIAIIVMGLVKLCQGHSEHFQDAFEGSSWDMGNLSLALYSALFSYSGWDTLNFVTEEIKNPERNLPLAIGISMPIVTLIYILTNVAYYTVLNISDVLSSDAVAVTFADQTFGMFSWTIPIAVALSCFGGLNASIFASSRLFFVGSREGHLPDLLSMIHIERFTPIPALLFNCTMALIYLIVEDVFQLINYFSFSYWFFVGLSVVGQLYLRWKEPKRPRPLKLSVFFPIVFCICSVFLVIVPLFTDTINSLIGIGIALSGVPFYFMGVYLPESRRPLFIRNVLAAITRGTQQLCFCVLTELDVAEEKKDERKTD
Sequence of UniProt Q15005 (Q15005 whole entry, looked up): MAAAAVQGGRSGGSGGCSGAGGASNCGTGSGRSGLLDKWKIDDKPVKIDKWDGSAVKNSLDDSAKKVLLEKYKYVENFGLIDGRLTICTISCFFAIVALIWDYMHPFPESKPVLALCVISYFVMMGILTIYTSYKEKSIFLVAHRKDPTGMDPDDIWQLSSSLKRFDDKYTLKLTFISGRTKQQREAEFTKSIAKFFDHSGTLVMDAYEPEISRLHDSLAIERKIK
Sequence of UniProt Q8IWZ8 (Q8IWZ8 whole entry, looked up): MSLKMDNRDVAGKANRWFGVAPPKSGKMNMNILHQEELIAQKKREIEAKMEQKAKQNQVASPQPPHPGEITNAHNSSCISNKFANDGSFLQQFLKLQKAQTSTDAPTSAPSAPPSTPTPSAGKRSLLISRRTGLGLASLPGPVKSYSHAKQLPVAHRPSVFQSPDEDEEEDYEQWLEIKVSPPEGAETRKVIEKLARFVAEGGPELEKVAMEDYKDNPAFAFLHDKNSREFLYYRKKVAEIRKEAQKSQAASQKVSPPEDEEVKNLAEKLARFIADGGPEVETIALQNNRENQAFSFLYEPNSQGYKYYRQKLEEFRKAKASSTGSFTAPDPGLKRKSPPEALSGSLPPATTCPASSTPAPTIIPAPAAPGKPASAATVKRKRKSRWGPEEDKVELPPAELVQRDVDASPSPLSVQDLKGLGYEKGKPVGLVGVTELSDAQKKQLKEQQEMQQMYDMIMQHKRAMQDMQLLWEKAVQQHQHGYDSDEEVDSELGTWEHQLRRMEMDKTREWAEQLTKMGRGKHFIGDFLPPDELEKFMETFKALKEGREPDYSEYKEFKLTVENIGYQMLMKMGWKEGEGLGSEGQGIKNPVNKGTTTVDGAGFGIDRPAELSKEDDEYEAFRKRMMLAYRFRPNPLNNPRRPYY
Sequence of UniProt Q8NEW0 (Q8NEW0 whole entry, looked up): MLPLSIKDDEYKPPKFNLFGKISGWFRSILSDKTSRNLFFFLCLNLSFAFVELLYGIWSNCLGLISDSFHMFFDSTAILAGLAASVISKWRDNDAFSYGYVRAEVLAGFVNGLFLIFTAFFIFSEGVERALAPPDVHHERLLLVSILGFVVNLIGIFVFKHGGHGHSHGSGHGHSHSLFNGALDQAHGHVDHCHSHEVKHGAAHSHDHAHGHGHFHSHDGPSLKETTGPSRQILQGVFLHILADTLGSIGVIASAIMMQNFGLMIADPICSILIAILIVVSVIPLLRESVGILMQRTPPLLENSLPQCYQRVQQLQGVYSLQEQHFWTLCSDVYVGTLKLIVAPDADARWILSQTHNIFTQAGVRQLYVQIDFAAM
Sequence of UniProt P51692 (P51692 whole entry, looked up): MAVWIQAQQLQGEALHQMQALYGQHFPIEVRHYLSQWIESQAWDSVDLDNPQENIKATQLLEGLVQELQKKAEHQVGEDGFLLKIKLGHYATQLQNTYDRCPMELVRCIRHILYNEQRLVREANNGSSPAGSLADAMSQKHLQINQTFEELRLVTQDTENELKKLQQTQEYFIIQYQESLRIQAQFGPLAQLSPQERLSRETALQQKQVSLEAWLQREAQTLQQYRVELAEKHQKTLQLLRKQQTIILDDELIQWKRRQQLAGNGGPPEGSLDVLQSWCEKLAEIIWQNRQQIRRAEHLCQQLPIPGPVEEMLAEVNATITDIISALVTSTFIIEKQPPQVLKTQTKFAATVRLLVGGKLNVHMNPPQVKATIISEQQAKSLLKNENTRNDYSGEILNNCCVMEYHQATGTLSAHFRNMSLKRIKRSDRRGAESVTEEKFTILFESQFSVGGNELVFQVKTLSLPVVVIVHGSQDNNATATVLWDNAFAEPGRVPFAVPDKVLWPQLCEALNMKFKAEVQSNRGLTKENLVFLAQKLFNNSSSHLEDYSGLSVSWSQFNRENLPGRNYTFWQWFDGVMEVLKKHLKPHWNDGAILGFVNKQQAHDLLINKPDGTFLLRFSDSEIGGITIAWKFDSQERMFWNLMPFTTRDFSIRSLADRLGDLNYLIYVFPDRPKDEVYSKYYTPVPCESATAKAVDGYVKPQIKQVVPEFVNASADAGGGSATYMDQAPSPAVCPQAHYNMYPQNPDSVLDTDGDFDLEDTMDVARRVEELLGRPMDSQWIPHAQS
Sequence of UniProt Q01130 (Q01130 whole entry, looked up): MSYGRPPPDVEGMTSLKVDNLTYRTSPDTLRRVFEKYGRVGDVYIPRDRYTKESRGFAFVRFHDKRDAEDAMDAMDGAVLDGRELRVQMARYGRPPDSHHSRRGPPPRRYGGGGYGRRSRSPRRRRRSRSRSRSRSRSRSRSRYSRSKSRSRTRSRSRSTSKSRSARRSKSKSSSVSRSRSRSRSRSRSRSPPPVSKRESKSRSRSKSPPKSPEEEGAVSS
Sequence of UniProt P78382 (P78382 whole entry, looked up): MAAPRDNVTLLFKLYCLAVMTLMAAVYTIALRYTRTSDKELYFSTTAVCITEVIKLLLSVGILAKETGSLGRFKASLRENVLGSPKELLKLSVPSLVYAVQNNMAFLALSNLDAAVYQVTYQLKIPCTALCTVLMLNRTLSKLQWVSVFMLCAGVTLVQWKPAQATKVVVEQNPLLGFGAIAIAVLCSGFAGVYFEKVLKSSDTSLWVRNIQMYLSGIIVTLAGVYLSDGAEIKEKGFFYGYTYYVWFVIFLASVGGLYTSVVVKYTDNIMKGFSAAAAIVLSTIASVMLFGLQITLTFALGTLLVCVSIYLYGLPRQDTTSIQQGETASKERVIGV
Sequence of UniProt O75663 (O75663 whole entry, looked up): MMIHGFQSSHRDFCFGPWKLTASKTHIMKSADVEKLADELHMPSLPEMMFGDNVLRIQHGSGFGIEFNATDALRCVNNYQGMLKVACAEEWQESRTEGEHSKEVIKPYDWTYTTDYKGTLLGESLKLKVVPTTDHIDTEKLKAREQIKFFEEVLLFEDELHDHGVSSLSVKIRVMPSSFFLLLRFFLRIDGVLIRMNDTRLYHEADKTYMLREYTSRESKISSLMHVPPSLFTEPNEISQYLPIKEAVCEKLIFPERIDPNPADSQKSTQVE

| Target | log2 fold change |
| --- | --- |
| SPPL2B (UniProt Q8TCT7) | 0.003 |
| STK4 (UniProt Q13043) | -0.009 |
| SMG1 (UniProt Q96Q15) | -0.088 |
| STK38L (UniProt Q9Y2H1) | -0.368 |
| TGFBRAP1 (UniProt Q8WUH2) | 0.194 |
| SLC9A6 isoform 2 (UniProt Q92581) | -0.04 |
| SLC35A1 (UniProt P78382) | -0.043 |
| TFR2 (UniProt Q9UP52) | -0.039 |
| TERF2IP (UniProt Q9NYB0) | -0.038 |
| SUGP1 (UniProt Q8IWZ8) | 0 |
| SURF1 (UniProt Q15526) | 0.056 |
| STARD7 (UniProt Q9NQZ5) | 0.017 |
| STEAP3 isoform 2 (UniProt Q658P3) | -0.008 |
| ST6GAL1 (UniProt P15907) | 0.064 |
| SPIRE1 (UniProt Q08AE8) | 0.048 |
| SLC27A1 (UniProt Q6PCB7) | 0.016 |
| SPG21 (UniProt Q9NZD8) | 0.103 |
| SRP72 (UniProt O76094) | 0.005 |
| SLC38A7 (UniProt Q9NVC3) | 0.441 (active) |

| Target | log2 fold change |
| --- | --- |
| SLK isoform 2 (UniProt Q9H2G2) | -0.135 |
| TIPRL (UniProt O75663) | -0.002 |
| STX17 (UniProt P56962) | -0.01 |
| STIM1 (UniProt Q13586) | -0.025 |
| SLC30A10 (UniProt Q6XR72) | 0.025 |
| STK25 (UniProt O00506) | -0.025 |
| SNUPN (UniProt O95149) | -0.085 |
| SLC7A6 (UniProt Q92536) | 0.008 |
| SMAD9 (UniProt O15198) | -0.111 |
| TJP2 isoform 7 (UniProt Q9UDY2) | 0.008 |
| SLC30A7 (UniProt Q8NEW0) | 0.109 |
| STOM (UniProt P27105) | -0.188 |
| STAT5B (UniProt P51692) | -0.007 |
| SPCS2 (UniProt Q15005) | -0.004 |
| SMAP2 (UniProt Q8WU79) | -0.015 |
| TIAL1 isoform 2 (UniProt Q01085) | -0.026 |
| STAT6 (UniProt P42226) | 0.025 |
| SLC6A6 (UniProt P31641) | 0.007 |
| SRSF2 (UniProt Q01130) | -0.038 |

compound: C1=CC=C2C(=C1)C3=NNC4=CC=CC(=C43)C2=O; assay: as above
Outline: as §1

| Target | log2 fold change |
| --- | --- |
| SPPL2B (UniProt Q8TCT7) | -0.072 |
| STK4 (UniProt Q13043) | -0.208 (active) |
| SMG1 (UniProt Q96Q15) | 0.049 |
| STK38L (UniProt Q9Y2H1) | 0.102 |
| TGFBRAP1 (UniProt Q8WUH2) | 0.121 |
| SLC9A6 isoform 2 (UniProt Q92581) | -0.056 |
| SLC35A1 (UniProt P78382) | -0.061 |
| TFR2 (UniProt Q9UP52) | -0.023 |
| TERF2IP (UniProt Q9NYB0) | -0.074 |
| SUGP1 (UniProt Q8IWZ8) | -0.012 |
| SURF1 (UniProt Q15526) | 0.017 |
| STARD7 (UniProt Q9NQZ5) | 0.067 |
| STEAP3 isoform 2 (UniProt Q658P3) | 0.004 |
| ST6GAL1 (UniProt P15907) | 0.048 |
| SPIRE1 (UniProt Q08AE8) | -0.063 |
| SLC27A1 (UniProt Q6PCB7) | 0.012 |
| SPG21 (UniProt Q9NZD8) | 0.083 |
| SRP72 (UniProt O76094) | -0.052 |
| SLC38A7 (UniProt Q9NVC3) | 0.006 |

| Target | log2 fold change |
| --- | --- |
| SLK isoform 2 (UniProt Q9H2G2) | -0.047 |
| TIPRL (UniProt O75663) | 0.03 |
| STX17 (UniProt P56962) | 0.059 |
| STIM1 (UniProt Q13586) | -0.067 |
| SLC30A10 (UniProt Q6XR72) | -0.003 |
| STK25 (UniProt O00506) | -0.007 |
| SNUPN (UniProt O95149) | -0.053 |
| SLC7A6 (UniProt Q92536) | -0.033 |
| SMAD9 (UniProt O15198) | -0.098 |
| TJP2 isoform 7 (UniProt Q9UDY2) | -0.006 |
| SLC30A7 (UniProt Q8NEW0) | 0.004 |
| STOM (UniProt P27105) | -0.038 |
| STAT5B (UniProt P51692) | -0.061 |
| SPCS2 (UniProt Q15005) | -0.08 |
| SMAP2 (UniProt Q8WU79) | 0.017 |
| TIAL1 isoform 2 (UniProt Q01085) | 0.018 |
| STAT6 (UniProt P42226) | -0.026 |
| SLC6A6 (UniProt P31641) | -0.054 |
| SRSF2 (UniProt Q01130) | -0.032 |
